FLuc counter: qHTS profiling assay for firefly luciferase inhibitor/activator using purifed enzyme and Km concentrations of substrates (counterscreen for miR-21 project). actives 6.9% (n = 360,000). Luciferin 4-monooxygenase (Photinus pyralis), P08659. Potency, µM (titrated, usually from 57.5 µM), without a hit: at the highest dose activity change, negative = inhibition, usual class: inhibitors. purified FLuc, Km substrates, luminescence inhibition;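 also: plate controls were vehicle for no effect and reference inhibitor for full effect; nearly all actives have a fitted effect of over 55% in size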
Target sequence (P08659 whole entry, looked up): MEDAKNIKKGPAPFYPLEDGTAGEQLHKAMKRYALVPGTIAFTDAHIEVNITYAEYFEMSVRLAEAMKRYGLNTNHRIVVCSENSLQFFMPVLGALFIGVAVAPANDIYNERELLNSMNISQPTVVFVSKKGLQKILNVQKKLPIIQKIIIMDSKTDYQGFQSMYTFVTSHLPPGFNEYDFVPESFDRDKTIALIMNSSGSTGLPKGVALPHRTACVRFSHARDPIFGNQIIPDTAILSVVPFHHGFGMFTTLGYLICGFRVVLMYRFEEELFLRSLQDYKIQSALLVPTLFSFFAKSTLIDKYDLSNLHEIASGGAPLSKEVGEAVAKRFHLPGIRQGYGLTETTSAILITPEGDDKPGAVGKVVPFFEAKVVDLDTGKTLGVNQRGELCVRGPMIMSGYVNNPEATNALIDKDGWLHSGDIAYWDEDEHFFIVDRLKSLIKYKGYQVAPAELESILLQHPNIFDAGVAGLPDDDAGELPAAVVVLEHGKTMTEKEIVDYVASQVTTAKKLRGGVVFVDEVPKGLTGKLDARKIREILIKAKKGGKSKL
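Biochemical qHTS of compounds, final roughly 60 µM downward over six points, against 10 nM purified firefly luciferase using Km concentrations of substrates (10 uM D-luciferin, 10 uM ATP) in Tris acetate pH 7.5 buffer; luminescence output.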
Rab9 prom act: qHTS Assay for Rab9 Promoter Activators | Huh7 Rab9 promoter-luciferase reporter, luminescence, 24 h | Potency, µM (series often up to 9.22 µM), for the others: at the top dose activation, negative = inhibition, most hits filed as activators | actives 2.8% (n = 320,000); also: % of control where 0% means no effect; nearly all actives have a fitted effect of over 60% in size
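Quantitative HTS format; Huh7 Rab9-luciferase reporter cells (1500/well) receive compound 2 h post-plating, incubate 24 h at 37 °C, then get luciferase reagent for 10 min before luminescence reading.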
NPC1 promoter act: qHTS Assay for NPC1 Promoter Activators; Huh7 NPC1 promoter luciferase reporter, 24 h; Potency, µM (doses to about 9.22 µM), for the others: at the highest dose activation, actives largely listed as activators; actives 2.4% (n = 320,000); also: % of control where 0% means no effect; nearly all actives have a fitted effect of over 60% in size
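Luciferase expression driven by the NPC1 promoter was measured in stably transfected Huh7 cells after a 24 h compound incubation, using a luciferase reagent and a luminescence read.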
ELG1 repair inh: qHTS screen for small molecules that inhibit ELG1-dependent DNA repair in human embryonic kidney (HEK293T) cells expressing luciferase-tagged ELG1. HEK293T ELG1-luciferase reporter, luminescence, 16 h; DNA damage induced by 5-fluorouridine. Potency, µM (titrated, usually from 46.1 µM), inactives show at the top dose activity change, negative = inhibition, actives largely listed as inhibitors. actives 2.3% (n = 330,000). AID 504467, 2011; also: % is scaled to controls: 0 for no effect and ±100 for the full control effect; nearly all actives have a fitted effect of over 55% in size
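Step one: seed 2,000 cells per well. Step two: pin-transfer compound or DMSO alongside 5-fluorouridine. Step three: incubate 16 hr, 37 °C, 5% CO2. Step four: add ONE-Glo, wait 30 min, read luminescence.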
SMN2 splice enh: qHTS Assay for Enhancers of SMN2 Splice Variant Expression; HEK293 SMN2-luciferase splicing reporter, luminescence, 30-36 h; Potency, µM (series often up to 46.1 µM), for inactives: at the top dose activity change, positive = activation, hits mostly activators; actives 2.8% (n = 210,000); also: % of control where 0% means no effect; nearly all actives have a fitted effect of over 55% in size
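qHTS luciferase splicing reporter: luminescence rises when SMN2 exon 7 is included in transfected HEK293 cells. Compound exposure lasted 30-36 h at 37C, with 4.5 mM final sodium butyrate as control, followed by a ONE-Glo read.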
ELG1 genotox: qHTS screen for small molecules that induce genotoxicity in human embryonic kidney (HEK293T) cells expressing luciferase-tagged ELG1 | HEK293T ELG1-luciferase reporter, luminescence, 16 h | Potency, µM (series often up to 46 µM), inactives show at the top dose activity change, positive = activation, hits mostly activators | actives 1.3% (n = 330,000); also: % of control where 0% means no effect; nearly all actives have a fitted effect of over 60% in size
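Quantitative HTS format in 1536-well plates. HEK293T ELG1-luciferase reporter cells receive test compound and are incubated 16 hr at 37 °C, 5% CO2; ONE-Glo added, 30 min room temperature, then luminescence read.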
The depositor's hits bear a star; ? = inconclusive; . = not tested or not shown; [ ] = another dose, or the depositor's remark. The list is not random: actives were taken first. Their share in the collection is about 9.2%. Calls follow the shape of the dose curve; as a rule, active = well fitted curve in the direction sought with a large enough effect; inconclusive = small, poorly fitted or top-dose-only effect, or another doubt; inactive = no such curve, though single readings can be large; an effect the other way counts as inactive or inconclusive. Potency is read from the fitted curve at half-maximal effect.

SMILES	FLuc counter	Rab9 prom act	NPC1 promoter act	ELG1 repair inh	SMN2 splice enh	ELG1 genotox
Cc1ccc(/C=N\Nc2nc3ccc(Cl)cc3[nH]2)o1	8.5µM*	4.5µM*	2.5µM*	?	?	8%
CC1(C)CCC(=O)N2CC[C@H]3C[C@H](OC(=O)Nc4ccc5c(c4)OCO5)C[C@@H]1[C@H]32	15µM*	?	4µM*	?	.	-5%
COc1cccc(C(=O)O/N=C(\N)c2ccncc2)c1	1.3µM*	-1%	?	?	12%	?
COc1ccc(NC(=O)CSc2nccn2Cc2ccccc2)c(OC)c1	-25%	6%	1%	?	.	7%
Cc1nn(CC(=O)NCCCN2CCC(N3CCCCC3)CC2)c(=O)c2cc(-c3ccccc3)nn12	4%	-12%	-4%	-11%	.	?
COC(=O)COc1cc(Cl)c(C=O)cc1OC	0%	-5%	-6%	9%	11%	0%
CNC(=S)N/N=C/c1ccccc1Cl	2%	0%	-1%	?	26%	4%
CC(C)c1ccccc1-n1c(SCC(=O)N2CCc3ccccc3C2)nc2ccccc2c1=O	3%	-1%	-5%	26µM*	-93%	-16%
Cc1[nH]n(-c2ccc(S(=O)(=O)O)cc2)c(=O)c1N=Nc1ccccc1	.	.	.	.	-3%[9.22 µM]	.
COc1cccc(N2C(=O)C(CC(=O)Nc3ccccc3)N(CCc3sccc3C)C2=O)c1 (stereo not given)	-2%	.	.	.	13%	.
CC(NC(=O)c1ccccc1Cl)C(=O)OCc1cn2cc(Cl)ccc2n1 (stereo not given)	.	.	.	17%	.	1%
CN(C)c1ccc(C=Nc2cnn(C)c2C(N)=O)cc1	4.8µM*	1%	-4%	?	.	?
COc1ccc(/C=N/N2C(=N)SCC2=O)cc1	3.4µM*	19%	?	?	.	?
O=C(/N=C1\NC(=O)C(F)(C(F)(F)F)S1)NC1CCCCC1 (stereo not given)	13µM*	2%	-4%	0%	?	-3%
CC1=C(C#N)c2nc(N)c(C#N)c(C)c2/C1=C\c1ccc(-c2ccccc2C(=O)O)o1	?	-3%	-3%	8.2µM*	5%	-15%
Cc1cccc(Nc2nc(-c3c(C)nc4ccccn34)cs2)c1	?	-20%	-24%	?	-38%	-15%
COc1cccc(C(=O)N2CCCC(Nc3ccc(C)c(C)c3)C2)c1 (stereo not given)	-3%	3%	1%	5%	.	-3%
COC(=O)c1cnn(-c2ccccc2)c1/C=N/NC(=S)Nc1ccccc1	-2%	-5%	0%	21µM*	.	-7%
CC(C)CCNC(=O)c1cccc(C(=O)NCCC(C)C)c1	-1%	0%	-1%	-8%	-10%	2%
CCOc1ccc(-c2noc(CCC(=O)NC)n2)cc1OCC	1%	8%	-4%	10%	.	1%
COc1cc(/C=C2/SC(=S)N(CC(=O)O)C2=O)ccc1OC(=O)c1cccs1	4.8µM*	3%	0%	2%	.	0%
Cc1ccccc1NC(=O)CC(=O)c1ccccc1	?	?	28%	?	.	11%
O=C(CN1C(=O)S/C(=C\C=C\c2ccccc2)C1=O)N1CCOCC1	4.8µM*	26%	19%	?	.	13%
Cc1cc(C)n(-c2nc3ccccc3s2)n1	21µM*	27%	17%	?	.	?
